Inconclusive results are not listed. Where a call stands in place of a potency, no number is given. Active and inactive are the calls of the source. The call rests on the fitted dose curve; in most records, active means well fitted inhibition curve with a large enough effect; inconclusive means small, poorly fitted or top-dose-only effect; inactive means no such curve, though single readings can be large or run the other way.

Sequence of Protein phosphatase 1D (Homo sapiens) (O15297 whole entry, looked up): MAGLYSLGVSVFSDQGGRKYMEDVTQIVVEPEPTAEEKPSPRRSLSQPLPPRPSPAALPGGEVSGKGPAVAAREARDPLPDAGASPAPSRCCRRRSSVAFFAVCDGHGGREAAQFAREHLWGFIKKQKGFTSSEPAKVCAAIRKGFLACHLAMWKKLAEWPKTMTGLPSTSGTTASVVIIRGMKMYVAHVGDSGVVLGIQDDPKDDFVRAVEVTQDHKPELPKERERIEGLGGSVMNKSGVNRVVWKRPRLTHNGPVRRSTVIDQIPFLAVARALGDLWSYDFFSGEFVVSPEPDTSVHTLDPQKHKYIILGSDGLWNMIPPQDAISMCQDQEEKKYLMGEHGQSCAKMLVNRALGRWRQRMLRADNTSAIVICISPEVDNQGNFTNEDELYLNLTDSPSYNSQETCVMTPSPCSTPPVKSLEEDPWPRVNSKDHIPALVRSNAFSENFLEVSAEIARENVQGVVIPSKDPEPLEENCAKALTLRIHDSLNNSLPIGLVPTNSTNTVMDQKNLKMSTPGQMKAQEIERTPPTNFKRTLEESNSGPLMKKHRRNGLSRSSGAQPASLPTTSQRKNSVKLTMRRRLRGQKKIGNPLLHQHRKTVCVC

For this test, the target named is Protein phosphatase 1D (Homo sapiens) (UniProt O15297). The test is described as follows: RapidFire Mass Spectrometry qHTS Assay for Modulators of WT P53-Induced Phosphatase 1 (WIP1) (AID 1347424). To be noted: WIP1 dephosphorylation of phosphopeptide, RapidFire MS; series mostly up to 63 µM. From the text:
Assay Provider (PI): Nathan Coussens Ph. D.
National Center for Advancing Translational Sciences (NCATS), Rockville, MD
National Institute of Health (NIH), Bethesda, Maryland
WT P53-Induced Phosphatase 1 (WIP1) is a member of the magnesium-dependent serine/threonine protein phosphatase (PPM) family and is induced by P53 in response to DNA damage. In several human cancers, the WIP1 protein is overexpressed, which is generally associated with a worse prognosis. Although WIP1 is an attractive therapeutic target, no potent, selective, and bioactive small-molecule modulator with favorable pharmacokinetics has been reported. Phosphatase enzymes are among the most challenging targets for small molecules because of the difficulty of achieving both modulator selectivity and bioavailability. Another major obstacle has been the availability of robust and physiologically relevant phosphatase assays that are suitable for high-throughput screening.
Here, we describe two orthogonal biochemical WIP1 activity assays that utilize phosphopeptides from native WIP1 substrates. We optimized a RapidFire MS assay to quantify the enzymatically dephosphorylated peptide reaction product in a 384-well format. Additionally, a redshifted Rhodamine-PBP fluorescence assay was optimized in a 1,536-well format to enable real-time WIP1 activity measurements through the detection of the orthogonal reaction product, Pi. We validated these two optimized assays by quantitative high-throughput screening against the National Center for Advancing Translational Sciences (NCATS) Pharmaceutical Collection and used secondary assays to confirm and evaluate inhibitors identified in the primary screen.
SEQUENCE No. (e.g., 1, 2, 3, etc.); […] (e.g., Cells, Incubation, Reagent, etc.); VALUE; DESCRIPTION
1; Reagent; 50 uL; dispensed assay buffer: 0.1% formic acid in water (10 uL : 40 uL) solution in column 1
3; Library Compounds; 63 nL; library compounds in DMSO, columns 3-24
4; Control Compounds; 63 nL; DMSO in wells I-P, columns 1-2, GSK830371 (10 uM, final) in wells A-H, column 2
5; Time; 1 hr; incubation
6; Substrate; 2 uL; VEPPL-pS-QETFS (10 uM) in assay buffer, column 2-24
7; Time; 5 min; incubation
8; Reagent; 2 uL; 0.5% formic acid in water, columns 2-24
9; Reagent; 38 uL; VEPPL-S-QETF*S in 0.1% formic acid, columns 2-24
10; Detection; mass spec; RapidFire mass spectrometry
NOTES (numbers refer to sequence above)
1, 2, 6; dispensed reagent in White Nunc 384-well PP microplates (264573); assay buffer: 50 mM Tris-HCl pH 7.5, 30 mM MgCl2, 1 mM TCEP, 0.1 mM EGTA, 75 ug/mL BSA.
2, 6, 8, 9; Dispensed with BioRaptr (Beckman Coulter)
2, 6, 9; Final concentrations: 10 nM WIP1; 2 uM VEPPL-pS-QETFS; 1 uM VEFFL-S-QETF*S
3 & 4; Kalypsys Pintool transfer (Wako USA), Tip wash sequence: water, DMSO, methanol, 20 sec vacuum dry.
5 & 7; incubation at room temperature
10; RapidFire mass spectrometry read using the Agilent RapidFire 360 (Clausse, 2019)
Clausse V, et al. Physiologically relevant orthogonal assay for the discovery of small-molecule modulators of WIP1 […] in high-throughput screens. J Biol Chem. 2019, 294(46): 17654-17668. doi:10.1074/jbc.RA119.010201
On the technique in general: qHTS replaces the single test concentration by a dilution series.
`C[C@@H]1CN(C2CCC(C#N)(c3ccc(F)cc3)CC2)CC[C@]1(C(=O)O)c1ccccc1` (stereo not given in full): the Potency result was “inactive”.
In the case of `C[C@@H]1C[C@@H]([C@H](O)CC2CC(=O)NC(=O)C2)C(=O)[C@@H](C)C1` it was “inactive”; in that of `CCS(=O)(=O)C(C)(C)S(=O)(=O)CC`, “inactive”; in that of `CCOC(=O)c1ncn2c1CN(C)C(=O)c1c(I)cccc1-2`, “inactive”.
For `CCCC[N+]1(C)[C@@H]2CC(OC(=O)[C@H](CO)c3ccccc3)C[C@H]1[C@@H]1O[C@@H]12` (stereo not given in full), the Potency result was “inactive”.
In the case of `CC(CC(C(N)=O)(c1ccccc1)c1ccccc1)N(C)C` (stereo not given) it was “inactive”; in that of `OC(O)C(Cl)(Cl)Cl`, “inactive”; in that of `NCc1cccnc1`, “inactive”.
In the case of `C=CCN1CC[C@]23CCCC[C@H]2[C@H]1Cc1ccc(O)cc13` it was “inactive”.
In the case of `CN(C)CCc1c[nH]c2ccccc12` it was “inactive”; in that of `CCN(Cc1ccc(Cl)nc1)/C(=C/[N+](=O)[O-])NC`, “inactive”.
As for `Nc1ccccc1C(=O)OCC(O)CO` (stereo not given), the Potency result is “inactive”.
In the case of `CCOC(=O)c1cncn1C(C)c1ccccc1` (stereo not given) it was “inactive”; in that of `CC(Cc1ccccc1)NCCCCl` (stereo not given), “inactive”; in that of `CCc1ccc(C2CCNCC2)cc1`, “inactive”.
Take `CNC(=O)NC(O)C(Cl)(Cl)Cl` (stereo not given): the Potency result was “inactive”.
The result for `Cc1nc2ccccc2c(=O)n1-c1ccccc1Cl` reads “inactive”.
In the case of `Oc1c(Br)cc(Br)cc1Br`, the Potency result was “inactive”.
The result for `CCOC(C(=O)OCCN(C)C)(c1ccccc1)c1ccccc1` reads “inactive”.
In the case of `O=C(CBr)Nc1ccc(Cl)cc1C(=O)c1ccccc1F`, the Potency result was “inactive”.
`O=C1NCN(c2ccccc2)C12CCN(CCCOc1ccc(F)cc1)CC2`: the Potency entry was “inactive”.
In the case of `CCC(=O)O[C@H]1CC[C@H]2[C@@H]3CCC4=CC(=O)CC[C@]4(C)[C@H]3CC[C@]12C` it was “inactive”; in that of `O=C(CCCN1CCC(n2c(=O)[nH]c3ccccc32)CC1)c1ccc(F)cc1`, “inactive”.
`CC[C@H](O)C(C[C@H](C)N(C)C)(c1ccccc1)c1ccccc1`: the Potency result is “inactive”.
In the case of `CCN1CCCC1CNC(=O)C(O)(c1ccccc1)c1ccccc1` (stereo not given) it was “inactive”; in that of `COc1cc(N)c(Cl)cc1C(=O)NC1CN2CCC1CC2` (stereo not given), “inactive”.
`CC1N=C(N)OC1c1ccccc1` (stereo not given): the Potency entry is “inactive”.
The result for `CCC(=O)OC1(c2ccccc2)CCN(C)CC1` reads “inactive”.
As to `ClCCCN1CCN(c2cccc(Cl)c2)CC1`, the Potency result was “inactive”.
Regarding `C=CC[C@]1(O)CC[C@H]2[C@@H]3CCC4=CC(=O)CCC4=C3C=C[C@@]21C`, the Potency result is “inactive”.
With `CC(C)NCC(O)c1ccc(N)c(C#N)c1` (stereo not given), the Potency entry was “inactive”.
Regarding `COc1cc(C[C@@H](C)N)c(OC)cc1Br`, the Potency entry was “inactive”.
On to `Clc1ccc(CO/N=C(\Cn2ccnc2)c2ccc(Cl)cc2Cl)c(Cl)c1`, for which the Potency entry was “inactive”.
As for `COc1cc(CC#N)cc(OC)c1OC`, the Potency result was “inactive”.
As for `NC(=O)CN1CCCC1=O`, the Potency result was “inactive”.
The result for `C[N+](C)(C)CCOC(=O)C(O)(c1ccccc1)c1ccccc1` reads “inactive”; that for `Cc1nnc2n1-c1sc(CCC(=O)N3CCOCC3)cc1C(c1ccccc1Cl)=NC2`, “inactive”; that for `CCCOC(=O)Cc1ccc(OCC(=O)N(CC)CC)c(OC)c1`, “inactive”.
Turning to `C[N+]1(CCC(C(N)=O)(c2ccccc2)c2ccccc2)CCCCC1`, the Potency entry was “inactive”.
With `COP(=S)(OC)Oc1ccc(S(N)(=O)=O)cc1`, the Potency entry was “inactive”.

The values are drawn from PubChem BioAssay (NCATS).
